According to PubChem BioAssay (NCI):
The panel holds about 79,000 compounds, 15% with a hit somewhere; the sample as a whole holds those more often. Unmarked numbers belong to inactive results. The source made the active and inactive calls. No stated cut-off is given here; in the data, active means growth inhibition above about 70%; inactive means the rest.

Key:
[1] = NCI Yeast Anticancer Drug Screen. Data for the rad50 strain (AID 155);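 further: 0% = growth of vehicle-only cultures of the same strain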; details: S. cerevisiae rad50 strain growth inhibition, hits give high values
How it was run: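 Vehicle-treated cultures provide the reference for the growth inhibition reported for compound-exposed, repair-deficient yeast.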

[2] = NCI Yeast Anticancer Drug Screen. Data for the mec2-1 strain (AID 157); details: S. cerevisiae mec2-1 strain, hits give high values
How it was run: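 Yeast mec2-1 mutant treated with compound. Readout: growth inhibition vs vehicle controls.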

[3] = NCI Yeast Anticancer Drug Screen. Data for the sgs1 mgt1 strain (AID 161);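 further: 0% = growth of cultures given vehicle only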; details: S. cerevisiae sgs1 mgt1 strain, hits give high values
How it was run: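 Mutant yeast exposed to compound; growth scored against vehicle-only wells.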

[4] = NCI Yeast Anticancer Drug Screen. Data for the cln2 rad14 strain (AID 165);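 further: 0% = growth equal to vehicle treated cultures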; details: S. cerevisiae cln2 rad14 strain, hits give high values
How it was run: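 cln2 rad14 yeast strain; compound exposure; growth inhibition read vs vehicle controls.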

[5] = NCI Yeast Anticancer Drug Screen. Data for the bub3 strain (AID 167); details: S. cerevisiae bub3 mutant strain, hits give high values
How it was run: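 Mutant yeast screening strain plus compound; vehicle-treated cultures serve as the 0% inhibition reference.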

[6] = NCI Yeast Anticancer Drug Screen. Data for the mlh1 rad18 strain (AID 175); details: S. cerevisiae mlh1 rad18 strain growth inhibition, hits give high values
How it was run: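 Yeast w/ defined DNA-repair lesions; compound exposure; growth vs vehicle controls → % inhibition.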

[7] = at 5.0 µM (retest, dose inferred, filed as 0.5)
[8] = at 50.0 µM (retest, dose inferred, filed as 5.0)

| Compound | growth inhibition [1, 7] | growth inhibition [1, 8] | growth inhibition ([1]; at 50.0 µM) | growth inhibition [2, 7] | growth inhibition [2, 8] | growth inhibition ([2]; at 50.0 µM) | growth inhibition [3, 7] | growth inhibition [3, 8] | growth inhibition ([3]; at 50.0 µM) | growth inhibition [4, 7] | growth inhibition [4, 8] | growth inhibition ([4]; at 50.0 µM) | growth inhibition [5, 7] | growth inhibition [5, 8] | growth inhibition ([5]; at 50.0 µM) | growth inhibition [6, 7] | growth inhibition [6, 8] | growth inhibition ([6]; at 50.0 µM) |
| --- | --- | --- | --- | --- | --- | --- | --- | --- | --- | --- | --- | --- | --- | --- | --- | --- | --- | --- |
| O=C(/C=C/C(=N\Nc1ccccc1)c1ccccc1)c1ccccc1 | 21% | 90% (active) | 37.9% | 23% | 99% (active) | 13.9% | 27% | 96% (active) | 26.4% | 46% | 98% (active) | 30.9% | 67% | 99% (active) | 21.5% | 47% | 95% (active) | 72% (active) |
| Cc1cccc(Cc2cccc(Cl)c2)c1O | -1% | 95% (active) | 99.3% (active) | -1% | 98% (active) | 99.8% (active) | 3% | 89% (active) | 99.6% (active) | -4% | 90% (active) | 99% (active) | -9% | 94% (active) | 99.1% (active) | 8% | 96% (active) | 98.9% (active) |
| Oc1c(Cl)cc(C(c2cc(Cl)c(O)c(Cl)c2)C(c2cc(Cl)c(O)c(Cl)c2)c2cc(Cl)c(O)c(Cl)c2)cc1Cl | 99% (active) | 98% (active) | 92.5% (active) | 99% (active) | 98% (active) | 95.8% (active) | 99% (active) | 98% (active) | 42.8% | 98% (active) | 98% (active) | 92% (active) | 99% (active) | 98% (active) | 93.9% (active) | 99% (active) | 98% (active) | 96.8% (active) |
| CC(C)NC(=O)OCc1c(CO)c2c(n1C)-c1ccccc1CC2 | -5% | 96% (active) | 95.9% (active) | -4% | 96% (active) | 98% (active) | 50% | 96% (active) | 97.8% (active) | -10% | 95% (active) | 96.8% (active) | -3% | 96% (active) | 98.3% (active) | 11% | 96% (active) | 95.5% (active) |
| O=c1oc(-c2ccc(Cl)c([N+](=O)[O-])c2)ns1 | 1% | 92% (active) | 97.1% (active) | 3% | 93% (active) | 95.3% (active) | 4% | 89% (active) | 97.8% (active) | 4% | 48% | 53.6% | 1% | 91% (active) | 97.2% (active) | 2% | 98% (active) | 91.8% (active) |
| N#CC(/C=C/c1ccccc1)(NO)Nc1cccc(Cl)c1 (configuration not stated) | 6% | 98% (active) | 99.2% (active) | 32% | 99% (active) | 99.6% (active) | 39% | 99% (active) | 99.1% (active) | 10% | 99% (active) | 98.8% (active) | 29% | 99% (active) | 99.5% (active) | 23% | 99% (active) | 99.5% (active) |
| CC(=O)Oc1ccccc1C(=O)/C=C/c1ccccc1 | 3% | 82% (active) | -11.2% | 7% | 89% (active) | 17.4% | 4% | 93% (active) | 11.6% | 0% | 40% | -17.3% | -1% | 90% (active) | 61% | -1% | 98% (active) | 9.75% |
| c1ccc2c(c1)Cc1nc3ccccc3nc1-2 | -33% | 93% (active) | 98.3% (active) | -42% | 93% (active) | 98.2% (active) | -59% | 86% (active) | 90.6% (active) | -56% | 88% (active) | 90% (active) | -65% | 90% (active) | 97.4% (active) | -118% | 92% (active) | 97.8% (active) |
| CC(C)OC(=O)c1ccc(CCC2=CC(=O)C=CC2=O)cc1 | 34% | 89% (active) | 81.1% (active) | 53% | 99% (active) | 77.2% (active) | 86% (active) | 94% (active) | 87.3% (active) | 76% (active) | 91% (active) | 61.7% | 92% (active) | 95% (active) | 87.4% (active) | 66% | 98% (active) | 79.2% (active) |
